Source: PubChem BioAssay
Calls of active or inactive are those of the source. Cut-off read from the data, not from the text of the source: active = fold change permeability below about 0.7 or above about 1.3; inactive = in between.

test: modulators of brain endothelial barrier permeability, primary screen, cell-based, FITC-avidin fluorescence, HTS (AID 1963498); details: actives lie on both sides; note: test concentration not given here

| SMILES | fold change permeability |
| --- | --- |
| COc1ccc(-c2cc(=O)c3c(O)c(OC)c(OC)cc3o2)cc1O | 1.6 (active) |
| O=C1Cc2cc(CCN3CCN(c4nsc5ccccc45)CC3)c(Cl)cc2N1 | 0.9 (inactive) |
| CC(C)(N)C(=O)N[C@H](COCc1ccccc1)C(=O)N1CCC2(CC1)CN(S(C)(=O)=O)c1ccccc12 | 1.8 (active) |
| CNC1(C)C2CCC(C2)C1(C)C (stereo unspecified) | 0.8 (inactive) |
| CCN(CC)C(=O)c1ccc(O)c(OC)c1 | 0.8 (inactive) |
| O=C1OC(=O)C2C3CCC(O3)C12 (stereo unspecified) | 0.9 (inactive) |
| Cc1ccc(-n2sc(=O)n(Cc3ccc(F)cc3)c2=O)cc1 | 1.1 (inactive) |
| CN(C)CCC=C1c2ccccc2C=Cc2ccccc21 | 1.1 (inactive) |
| NC(N)=Nc1nc(CSCC/C(N)=N/S(N)(=O)=O)cs1 | 0.9 (inactive) |
| O=C1CN2Cc3c(ccc(Cl)c3Cl)N=C2N1 | 1.1 (inactive) |
| COc1ccc(Br)cc1S(=O)(=O)NC(=O)/C=C/c1ccccc1Cc1ccc2ccccc2c1 | 1.1 (inactive) |
| COc1ccc(CCN(C)CCc2ccc(OC)c(OC)c2)cc1OC | 2 (active) |
| CC(C)C[C@H]1C(=O)N2CCC[C@H]2[C@]2(O)O[C@](NC(=O)[C@@H]3C=C4c5cccc6[nH]c(Br)c(c56)C[C@H]4N(C)C3)(C(C)C)C(=O)N12 | 1.1 (inactive) |
| COc1cc2c(CCNC(C)=O)c[nH]c2cc1O | 1.1 (inactive) |
| Cc1cccc(-c2[nH]ncc2-c2ccc3ncccc3n2)n1 | 0.7 (active) |
| COc1ccccc1CN[C@H]1CCCN[C@H]1c1ccccc1 | 0.7 (active) |
| OCCN1CCN(CC/C=C2/c3ccccc3Sc3ccc(C(F)(F)F)cc32)CC1 | 1.2 (inactive) |
| CCN(CC)C(=S)SSC(=S)N(CC)CC | 1.7 (active) |
| Cc1ccc(C(=O)N(CCCN)C(c2oc3cc(Cl)ccc3c(=O)c2Cc2ccccc2)C(C)C)cc1 (stereo unspecified) | 1.6 (active) |
| C[C@]12CCC(=O)C=C1CC[C@@H]1[C@@H]2CC[C@@]2(C)[C@H]1CC[C@]2(O)C(=O)CO | 1.1 (inactive) |
| COc1ccc(S(=O)(=O)Nc2nc(-c3cccc([N+](=O)[O-])c3)cs2)cc1OC | 0.9 (inactive) |
